Values joined by “and” are separate entries in the source; they are usually repeats but may differ in a detail not shown here. Equal entries are not always repeated. Results filed as inconclusive are left out. Active and inactive are the calls of the source. Calls follow the shape of the full dose curve.

Bile acid receptor (Homo sapiens), sequence (Q96RI1 whole entry, looked up): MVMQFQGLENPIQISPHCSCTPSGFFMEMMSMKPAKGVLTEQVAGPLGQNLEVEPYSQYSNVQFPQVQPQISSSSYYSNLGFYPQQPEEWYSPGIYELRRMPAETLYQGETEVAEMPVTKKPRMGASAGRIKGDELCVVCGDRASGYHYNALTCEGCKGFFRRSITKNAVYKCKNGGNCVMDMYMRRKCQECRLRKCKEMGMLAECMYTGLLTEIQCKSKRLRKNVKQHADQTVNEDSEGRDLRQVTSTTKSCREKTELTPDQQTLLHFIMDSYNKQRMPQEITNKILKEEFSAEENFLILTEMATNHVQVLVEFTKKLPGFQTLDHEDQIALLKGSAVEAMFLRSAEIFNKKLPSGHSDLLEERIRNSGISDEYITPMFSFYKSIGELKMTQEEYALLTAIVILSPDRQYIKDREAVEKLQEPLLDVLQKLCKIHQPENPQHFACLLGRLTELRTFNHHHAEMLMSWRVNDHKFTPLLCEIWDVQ

The target in this experiment is Bile acid receptor (Homo sapiens) (UniProt Q96RI1). Briefly: qHTS assay for small molecule agonists of farnesoid X receptor signaling (AID 588527).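 Also: series mostly up to about 77 µM; 0% = vehicle basal and 100% = reference agonist.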 Conditions: HEK293T FXR-UAS-bla, beta-lactamase ratio, 16 h; activation: hits give high values. The gist of the method:
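Agonist-mode beta-lactamase reporter in GeneBLAzer FXR-UAS-bla HEK293T cells, titration up to 92 uM, 16 h exposure at 37 C, CCF4 fluorescence. Response scaled to DMSO (0%) and 100 uM chenodeoxycholic acid (100%), then Hill-fitted for EC50 and efficacy.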
Turning to `COc1cccc(N)c1`, the activation was 2.13% (inactive). As to `Cc1ccc(O)c(N)c1`, the activation is -0.664% (inactive).

For `O=C(O)c1ccc2c(c1)C(=O)OC2=O`, the activation was -5.89% (inactive).

On to `CCCCCCCCCC[N+](C)(C)Cc1ccccc1`, for which the activation was 3.15% (inactive). In the case of `Oc1ccc(Nc2ccccc2)cc1`, the activation was 0.593% (inactive). In the case of `O=[N+]([O-])c1ccc(O)cc1C(F)(F)F` it was -0.0736% (inactive); in that of `CCCC[O][Al]([O]CCCC)[O]CCCC`, 1.48% (inactive); in that of `Cc1nn(C)c(Oc2ccccc2)c1/C=N/OCc1ccc(C(=O)OC(C)(C)C)cc1`, 6.71% (inactive). As to `Nc1nc2ccccc2[nH]1`, the activation is 3.95% (inactive). Under `O=C(Nc1ccccc1)c1cc(Cl)ccc1O` stands 1.59% (inactive); under `COc1ccc(N)c(C)c1`, -1.77% (inactive).

`Cc1ccc2cccnc2c1`: the activation is 1.5% (inactive). Under `CCCCCCCCCCCCC1CO1` (configuration not stated) stands -2.55% (inactive); under `c1ccc2cc3ccccc3cc2c1`, -1.8% (inactive).

As to `Nc1c(N=Nc2ccc(S(=O)(=O)CCOS(=O)(=O)O)cc2)c(S(=O)(=O)O)cc2cc(S(=O)(=O)O)c(N=Nc3ccc(S(=O)(=O)CCOS(=O)(=O)O)cc3)c(O)c12`, the activation is 4.58% (inactive). Under `CCCCOC(=O)/C=C\C(=O)OCCCC` stands -3.9% (inactive); under `CCCCOC(=O)COc1ccc(Cl)cc1Cl`, -5.91% (inactive) and -0.513% (inactive); under `O=C1c2ccccc2C(=O)C1(O)O`, 2.64% (inactive).

As for `Cn1c(=O)[nH]c(=O)n(C2CCCCC2)c1=O`, the activation was 2.64% (inactive).

Consider `Cc1ccc(C(C)(C)C)c(O)c1`, for which the activation was -1.53% (inactive). On to `BrC1CCC(Br)C(Br)CCC(Br)C(Br)CCC1Br` (configuration not stated), for which the activation is 3.55% (inactive). For `COc1ccc(C(=O)Nc2ccccc2)cc1[N+](=O)[O-]`, the activation was -2.07% (inactive).

These data come from PubChem BioAssay (NCATS).
